Data reported in PubChem BioAssay (NCATS).
Inconclusive results are not listed. Active and inactive are the calls of the source. The call rests on the fitted dose curve; in most records, active means well fitted curve in the direction sought with a large enough effect; inconclusive means small, poorly fitted or top-dose-only effect, or another doubt; inactive means no such curve, though single readings can be large; an effect the other way counts as inactive or inconclusive. Square brackets hold non-standard residues; d marks the D form. Peptide text beside a SMILES is read from it. Orn = NCCC[CH](N)C(=O)O

Tests used:
[1] = target: ATP-dependent 6-phosphofructokinase (Trypanosoma brucei brucei) (UniProt O15648); experiment: qHTS Assay to Find Inhibitors of T. brucei phosphofructokinase: hit validation (AID 492961);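 further: luminescence reports ADP formed as PFK phosphorylates fructose-6-phosphate with ATP; on the % scale 0 is the no-effect control and ±100 the full control effect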
Outline: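 PFK 1.25 nM, F6P 0.5 mM, ATP 0.1 mM, MgCl2 5 mM, 0.1 M TEA pH 8.0, Tween20 0.01%, BSA 0.1%; 45 min RT. ADP-Glo two-step detection, luminescence. qHTS titration; curve fitting with curve-class categorization.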

[2] = target: Ubiquitin carboxyl-terminal hydrolase 1 (Homo sapiens) (UniProt O94782); experiment: Inhibitors of USP1/UAF1: Pilot qHTS (AID 504865);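 further: rhodamine fluorescence freed from ubiquitin-rhodamine substrate followed over time; top concentration of the series differs between compounds; on the % scale 0 is the no-effect control and ±100 the full control effect; nearly all actives have a fitted effect of over 35% in size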
Outline: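 Deubiquitinase activity followed as kinetic rhodamine fluorescence release from 150 nM Ub-Rho. 1 nM USP1/UAF1 with compound, after 15 min room-temperature preincubation, in HEPES pH 7.8 buffer containing TCEP, EDTA, BSA and Tween-20.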

[3] = target: Luciferin 4-monooxygenase (Photinus pyralis) (UniProt P08659); experiment: Biochemical firefly luciferase enzyme assay for NPC (AID 624030);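 further: purified P. pyralis luciferase at 10 nM with luciferin and ATP substrate; 0% = DMSO and -100% = full luciferase inhibition by PTC124 control; nearly all actives have a fitted effect of over 70% in size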
Outline: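 Counter-screen for direct inhibition of the luciferase enzyme by approved-drug library compounds, run at 10 nM enzyme in 50 mM Tris acetate (final). Luminescence was read within 5 min of enzyme-buffer addition and normalized to PTC124 versus DMSO (0%).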

[4] = qHTS profiling for inhibitors of Plasmodium falciparum proliferation (AID 504749); further: potency means the concentration at half of the fitted maximal effect;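 on activity, negative = inhibition: 0% = DMSO vehicle and full inhibition = artemisinin control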; on all read-outs here: nearly all actives have a fitted effect of over 60% in size; settings: P. falciparum in erythrocytes, SYBR Green DNA, 72 h; for activity, negative = inhibition: at 28.7 µM (top of the series)
Outline: (§1)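 P. falciparum-infected erythrocytes (0.3% parasitemia, 2.5% hematocrit final) were exposed to compounds for 72 h at 37 C in 5% CO2, then lysed with SYBR Green buffer overnight at room temperature; parasite DNA fluorescence was normalized to artemisinin and DMSO controls.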

ATS189 = experiment: as above; settings: P. falciparum in erythrocytes, SYBR Green DNA, 72 h; series mostly up to 28.7 µM
Outline: as §1

C2A = experiment: as above; settings: P. falciparum in erythrocytes, SYBR Green DNA, 72 h; series mostly up to 28.7 µM
Outline: as §1

CP191 = experiment: as above; settings: P. falciparum in erythrocytes, SYBR Green DNA, 72 h; series mostly up to 28.7 µM
Outline: as §1

CP192 = experiment: as above; settings: P. falciparum in erythrocytes, SYBR Green DNA, 72 h; series mostly up to 28.7 µM
Outline: as §1

CP201 = experiment: as above; settings: P. falciparum in erythrocytes, SYBR Green DNA, 72 h; series mostly up to 28.7 µM
Outline: as §1

CP215 = experiment: as above; settings: P. falciparum in erythrocytes, SYBR Green DNA, 72 h; series mostly up to 28.7 µM
Outline: as §1

CP237 = experiment: as above; settings: P. falciparum in erythrocytes, SYBR Green DNA, 72 h; series mostly up to 28.7 µM
Outline: as §1

CP238 = experiment: as above; settings: P. falciparum in erythrocytes, SYBR Green DNA, 72 h; series mostly up to 28.7 µM
Outline: as §1

CP268 = experiment: as above; settings: P. falciparum in erythrocytes, SYBR Green DNA, 72 h; series mostly up to 28.7 µM
Outline: as §1

CP269 = experiment: as above; settings: P. falciparum in erythrocytes, SYBR Green DNA, 72 h; series mostly up to 28.7 µM
Outline: as §1

CP286 = experiment: as above; settings: P. falciparum in erythrocytes, SYBR Green DNA, 72 h; series mostly up to 28.7 µM
Outline: as §1

CP325 = experiment: as above; settings: P. falciparum in erythrocytes, SYBR Green DNA, 72 h; series mostly up to 28.7 µM
Outline: as §1

CP329 = experiment: as above; settings: P. falciparum in erythrocytes, SYBR Green DNA, 72 h; series mostly up to 28.7 µM
Outline: as §1

FAB9 = experiment: as above; settings: P. falciparum in erythrocytes, SYBR Green DNA, 72 h; series mostly up to 28.7 µM
Outline: as §1

JCK = experiment: as above; settings: P. falciparum in erythrocytes, SYBR Green DNA, 72 h; series mostly up to 28.7 µM
Outline: as §1

PC49 = experiment: as above; settings: P. falciparum in erythrocytes, SYBR Green DNA, 72 h; series mostly up to 28.7 µM
Outline: as §1

ATP-dependent 6-phosphofructokinase (Trypanosoma brucei brucei), sequence (O15648 whole entry, looked up): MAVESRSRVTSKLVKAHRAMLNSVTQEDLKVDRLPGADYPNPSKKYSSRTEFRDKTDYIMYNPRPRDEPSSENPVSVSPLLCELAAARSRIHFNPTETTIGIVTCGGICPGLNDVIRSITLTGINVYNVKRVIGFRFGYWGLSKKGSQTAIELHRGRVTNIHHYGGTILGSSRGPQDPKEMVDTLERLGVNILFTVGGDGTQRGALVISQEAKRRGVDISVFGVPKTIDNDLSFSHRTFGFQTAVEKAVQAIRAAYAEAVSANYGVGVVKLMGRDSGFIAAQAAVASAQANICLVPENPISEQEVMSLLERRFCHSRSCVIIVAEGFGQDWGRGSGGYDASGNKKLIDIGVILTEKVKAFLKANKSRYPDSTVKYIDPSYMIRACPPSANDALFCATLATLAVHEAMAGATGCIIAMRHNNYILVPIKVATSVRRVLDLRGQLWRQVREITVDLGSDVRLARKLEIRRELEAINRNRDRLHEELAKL
Luciferin 4-monooxygenase (Photinus pyralis), sequence (P08659 whole entry, looked up): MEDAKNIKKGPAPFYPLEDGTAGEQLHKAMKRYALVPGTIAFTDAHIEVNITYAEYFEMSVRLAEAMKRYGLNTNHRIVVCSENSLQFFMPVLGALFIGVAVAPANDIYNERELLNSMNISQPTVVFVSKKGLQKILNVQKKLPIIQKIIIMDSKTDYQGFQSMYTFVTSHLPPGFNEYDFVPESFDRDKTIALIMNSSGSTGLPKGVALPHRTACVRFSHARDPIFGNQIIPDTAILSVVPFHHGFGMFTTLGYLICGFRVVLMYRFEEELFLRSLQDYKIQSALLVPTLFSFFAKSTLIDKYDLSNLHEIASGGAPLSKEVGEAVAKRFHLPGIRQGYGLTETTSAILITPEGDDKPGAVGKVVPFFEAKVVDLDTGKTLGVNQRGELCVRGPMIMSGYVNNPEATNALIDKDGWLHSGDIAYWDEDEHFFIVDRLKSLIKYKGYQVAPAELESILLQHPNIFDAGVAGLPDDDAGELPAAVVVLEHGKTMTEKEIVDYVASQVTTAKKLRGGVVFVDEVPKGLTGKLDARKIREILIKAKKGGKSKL
Ubiquitin carboxyl-terminal hydrolase 1 (Homo sapiens), sequence (O94782 whole entry, looked up): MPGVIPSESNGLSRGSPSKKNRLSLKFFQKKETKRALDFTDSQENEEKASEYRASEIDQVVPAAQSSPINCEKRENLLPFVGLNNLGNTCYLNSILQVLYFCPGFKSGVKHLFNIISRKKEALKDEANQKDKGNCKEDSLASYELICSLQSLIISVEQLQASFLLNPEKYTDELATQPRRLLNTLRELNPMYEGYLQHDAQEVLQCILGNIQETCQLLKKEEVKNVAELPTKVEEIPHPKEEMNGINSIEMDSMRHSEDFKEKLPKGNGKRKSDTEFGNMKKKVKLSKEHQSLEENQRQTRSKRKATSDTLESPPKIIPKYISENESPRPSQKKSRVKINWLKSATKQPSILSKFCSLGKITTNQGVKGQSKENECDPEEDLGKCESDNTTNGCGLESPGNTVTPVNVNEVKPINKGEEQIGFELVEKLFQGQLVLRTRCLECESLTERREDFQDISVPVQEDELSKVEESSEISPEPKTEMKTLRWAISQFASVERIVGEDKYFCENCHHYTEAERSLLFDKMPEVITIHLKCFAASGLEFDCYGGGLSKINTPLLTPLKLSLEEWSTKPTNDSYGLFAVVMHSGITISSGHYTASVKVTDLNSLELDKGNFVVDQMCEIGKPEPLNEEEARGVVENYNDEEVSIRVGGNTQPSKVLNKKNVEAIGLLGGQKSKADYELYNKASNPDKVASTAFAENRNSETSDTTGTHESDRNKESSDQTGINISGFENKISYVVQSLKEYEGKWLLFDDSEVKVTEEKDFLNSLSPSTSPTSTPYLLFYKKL

CC(C)CC1NC(=O)C(CCCN)NC(=O)C(C(C)C)NC(=O)C2CCCN2C(=O)C(Cc2ccccc2)NC(=O)C(CC(C)C)NC(=O)C(CCCN)NC(=O)C(C(C)C)NC(=O)C2CCCN2C(=O)C(Cc2ccccc2)NC1=O (stereo not drawn) (cyclo(FPV[Orn]LFPV[Orn]L); configuration not given here)
inactive: outcome [1]

C[C@]12C=CC(=O)C=C1CC[C@@H]1C2CC[C@]2(C)OC(=O)CCC12 (stereo partly drawn)
inactive: outcome [1] | Potency [2] | Potency [3] | activity, negative = inhibition ([4]; parasite line A) 2.99% | activity, negative = inhibition ([4]; parasite line B) 7.55% | Potency (ATS189) | Potency (C2A) | Potency (CP191) | Potency (CP192) | Potency (CP201) | Potency (CP215) | Potency (CP237) | Potency (CP238) | Potency (CP268) | Potency (CP269) | Potency (CP286) | Potency (CP325) | Potency (CP329) | Potency (FAB9) | Potency (JCK) | Potency (PC49)

COc1ccc2c3c1O[C@H]1[C@@H](O)C=C[C@H]4C(C2)NCCC341 (stereo partly drawn)
inactive: outcome [1] | Potency [2] | Potency [3] | activity, negative = inhibition ([4]; parasite line A) 7.6% | activity, negative = inhibition ([4]; parasite line B) -2.8% | Potency (ATS189) | Potency (C2A) | Potency (CP191) | Potency (CP192) | Potency (CP201) | Potency (CP215) | Potency (CP237) | Potency (CP238) | Potency (CP268) | Potency (CP269) | Potency (CP286) | Potency (CP325) | Potency (CP329) | Potency (FAB9) | Potency (JCK) | Potency (PC49)

C[C@@H]1CC[C@H]2[C@@H](C)C(=O)O[C@@H]3OC4(C)CC[C@@H]1C32OO4 (stereo partly drawn)
active: Potency ([4]; parasite line A) 0.0079 µM | Potency ([4]; parasite line B) 0.0071 µM | Potency (ATS189) 0.0089 µM | Potency (C2A) 0.0112 µM | Potency (CP191) 0.0071 µM | Potency (CP192) 0.0169 µM | Potency (CP201) 0.0301 µM | Potency (CP215) 0.0135 µM | Potency (CP237) 0.01 µM | Potency (CP238) 0.01 µM | Potency (CP268) 0.0135 µM | Potency (CP269) 0.0107 µM | Potency (CP286) 0.0071 µM | Potency (CP325) 0.0151 µM | Potency (CP329) 0.0151 µM | Potency (FAB9) 0.0079 µM
inactive: outcome [1] | Potency [2] | Potency [3]

C=C1Nc2ccccc2C(=O)N1c1ccccc1C
inactive: outcome [1] | Potency [2] | Potency [3] | activity, negative = inhibition ([4]; parasite line A) -20.1% | activity, negative = inhibition ([4]; parasite line B) -23.4% | Potency (ATS189) | Potency (C2A) | Potency (CP191) | Potency (CP192) | Potency (CP201) | Potency (CP215) | Potency (CP237) | Potency (CP238) | Potency (CP268) | Potency (CP269) | Potency (CP286) | Potency (CP325) | Potency (CP329) | Potency (FAB9) | Potency (JCK) | Potency (PC49)

CCOC(=O)/C=C(C)/C=C/CC(C)CCCC(C)C (stereo not drawn)
inactive: outcome [1] | Potency [2] | Potency [3] | activity, negative = inhibition ([4]; parasite line A) -0.0375% | activity, negative = inhibition ([4]; parasite line B) 8.06% | Potency (ATS189) | Potency (C2A) | Potency (CP191) | Potency (CP192) | Potency (CP201) | Potency (CP215) | Potency (CP237) | Potency (CP238) | Potency (CP268) | Potency (CP269) | Potency (CP286) | Potency (CP325) | Potency (CP329) | Potency (FAB9) | Potency (JCK) | Potency (PC49)

CCC1NC(=O)C(NC(=O)c2ncccc2O)C(C)OC(=O)C(c2ccccc2)NC(=O)C2CC(=O)CCN2C(=O)C(Cc2ccccc2)N(C)C(=O)C2CCCN2C1=O (stereo not drawn)
inactive: outcome [1]

CCCN1CCCC2Cc3nc(N)ncc3CC21 (stereo not drawn)
inactive: outcome [1] | Potency [2] | Potency [3] | activity, negative = inhibition ([4]; parasite line A) 2.28% | activity, negative = inhibition ([4]; parasite line B) 5.03% | Potency (ATS189) | Potency (C2A) | Potency (CP191) | Potency (CP192) | Potency (CP201) | Potency (CP215) | Potency (CP237) | Potency (CP238) | Potency (CP268) | Potency (CP269) | Potency (CP286) | Potency (CP325) | Potency (CP329) | Potency (FAB9) | Potency (JCK) | Potency (PC49)

OCC(O)[C@H]1O[C@@H]2O[C@H](C(Cl)(Cl)Cl)O[C@@H]2[C@H]1O (stereo partly drawn)
inactive: outcome [1] | Potency [2] | Potency [3] | activity, negative = inhibition ([4]; parasite line A) 8.92% | activity, negative = inhibition ([4]; parasite line B) 3.35% | Potency (ATS189) | Potency (C2A) | Potency (CP191) | Potency (CP192) | Potency (CP201) | Potency (CP215) | Potency (CP237) | Potency (CP238) | Potency (CP268) | Potency (CP269) | Potency (CP286) | Potency (CP325) | Potency (CP329) | Potency (FAB9) | Potency (JCK) | Potency (PC49)

CCCCCc1cc(O)c2c(c1)OC(C)(C)C1CC=C(C)CC21 (stereo not drawn)
active: Potency ([4]; parasite line A) 3.55 µM | Potency ([4]; parasite line B) 1.12 µM | Potency (ATS189) 3.16 µM | Potency (C2A) 10 µM | Potency (CP191) 3.98 µM | Potency (CP192) 6.01 µM | Potency (CP201) 15.1 µM | Potency (CP215) 4.26 µM | Potency (CP237) 1.78 µM | Potency (CP238) 3.16 µM | Potency (CP268) 6.01 µM | Potency (CP269) 4.78 µM | Potency (CP286) 5.62 µM | Potency (CP325) 6.01 µM | Potency (CP329) 9.53 µM | Potency (JCK) 11.2 µM | Potency (PC49) 4.47 µM
inactive: outcome [1] | Potency [3]

Cc1cc(C)cc(C(=O)OC2CC3CCC(C2)N3C)c1 (stereo not drawn)
inactive: outcome [1] | Potency [2] | Potency [3] | activity, negative = inhibition ([4]; parasite line A) -5.04% | activity, negative = inhibition ([4]; parasite line B) 8.93% | Potency (ATS189) | Potency (C2A) | Potency (CP191) | Potency (CP192) | Potency (CP201) | Potency (CP215) | Potency (CP237) | Potency (CP238) | Potency (CP268) | Potency (CP269) | Potency (CP286) | Potency (CP325) | Potency (CP329) | Potency (FAB9) | Potency (JCK) | Potency (PC49)

CNCC(=O)NC(CCCN=C(N)N)C(=O)NC(C(=O)NC(Cc1ccc(O)cc1)C(=O)NC(C(=O)NC(Cc1cnc[nH]1)C(=O)N1CCCC1C(=O)NC(C)C(=O)O)C(C)C)C(C)C (stereo not drawn)
inactive: outcome [1]
